Compound activity deposited in PubChem BioAssay by several laboratories.
AHR activator – activators of human aryl hydrocarbon receptor; 320,000 compounds, 2.5% hits; activation, % at 5 µM; AHR-responsive luciferase reporter cells, luminescence; P35869; AID 2796; in the data active = activation above about 47%;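 note: 0% = vehicle wells and 100% = reference agonist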
Target sequence (P35869 whole entry, looked up): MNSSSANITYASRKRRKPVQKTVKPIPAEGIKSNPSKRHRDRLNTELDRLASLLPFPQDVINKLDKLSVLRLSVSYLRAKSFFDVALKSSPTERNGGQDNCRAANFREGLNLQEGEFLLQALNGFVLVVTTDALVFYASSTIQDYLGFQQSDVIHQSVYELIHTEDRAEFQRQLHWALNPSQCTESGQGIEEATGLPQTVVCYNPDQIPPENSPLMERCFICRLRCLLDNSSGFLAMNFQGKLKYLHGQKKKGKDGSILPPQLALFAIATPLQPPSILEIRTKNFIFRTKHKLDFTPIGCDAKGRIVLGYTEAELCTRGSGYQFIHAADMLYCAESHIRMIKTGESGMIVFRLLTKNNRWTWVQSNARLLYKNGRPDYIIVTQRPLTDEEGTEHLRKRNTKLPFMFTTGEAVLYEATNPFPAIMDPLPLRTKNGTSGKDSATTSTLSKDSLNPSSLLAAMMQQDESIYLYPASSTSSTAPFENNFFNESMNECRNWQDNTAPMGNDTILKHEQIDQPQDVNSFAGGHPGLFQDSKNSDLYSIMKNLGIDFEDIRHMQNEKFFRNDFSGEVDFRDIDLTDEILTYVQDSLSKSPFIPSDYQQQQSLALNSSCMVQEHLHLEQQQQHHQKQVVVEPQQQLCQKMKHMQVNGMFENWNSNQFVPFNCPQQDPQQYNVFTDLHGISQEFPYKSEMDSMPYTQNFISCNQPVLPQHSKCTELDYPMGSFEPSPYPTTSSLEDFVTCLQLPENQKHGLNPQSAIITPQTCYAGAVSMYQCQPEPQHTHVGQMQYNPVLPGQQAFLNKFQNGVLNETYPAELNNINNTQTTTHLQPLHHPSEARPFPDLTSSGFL
Efflux pump mplx – inhibitors of Candida antifungal efflux pumps expressed in yeast | 330,000 compounds, 0.44% hits | inhibition, % at 10 µM | S. cerevisiae Candida pump triplex, Nile Red efflux;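 active = plate passing quality check with inhibition over a set limit, or well fluorescence over plate mean plus 4 SD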;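 note: Nile Red retained in pooled yeast measured as flow cytometry median fluorescence; 0% = buffer negative control and 100% = Enniatin B positive control; higher means more Nile Red kept so more efflux inhibition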
VLA-4 inh – inhibition in a human VLA-4 binding assay; 330,000 compounds, 0.2% hits; VLA-4 expressing cells, ligand binding flow cytometry; inhibition, % (about 7 µM as worked out from the volumes in the protocol); P13612; in the data active = inhibition above about 50%
SUMO Mot1 rescue – SUMOylation pathway inhibition by Mot1-301 growth rescue. S. cerevisiae Mot1-301 growth rescue, ATP luminescence, 38.5C; percent above DMSO median, 100 means doubled. growth rescue, % at 18.8 µM. 320,000 compounds, 1% hits;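 active = every valid replicate shows activation above 250% relative to neutral control wells; inactive = the rest, any valid replicate at or below 250%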;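 note: OY570 slx delta 5 strain wells were the positive control but not used for scaling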
ALR inh – blocks human ALR sulfhydryl oxidase activity. inhibition, % (concentration not given with the values). purified ALR, DTT oxidation, H2O2 HRP-luminol luminescence. 290,000 compounds, 3.8% hits. P55789;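 active = mean replicate inhibition above about 79%, with every replicate also reaching it, limit read from the data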
Bfl-1 A1 inh – inhibitors of the anti-apoptotic protein A1, read as caspase activation; MEF A1-2A-BIM cells, Caspase-Glo 3/7 luminescence, 3 h; percent of clofoctol response, vehicle zero; caspase activation, % (concentration not given with the values); 330,000 compounds, 0.066% hits;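 active = over half of replicate activation scores above 10%, or exactly half above 10 with the replicate mean above 10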
Numbers without * were called inactive; i = inactive; / = not tested or not shown; + = active, no number. Most compounds without a hit are left out; they make up all but 7.2% or so of the library.

SMILES | AHR activator | Efflux pump mplx | VLA-4 inh | SUMO Mot1 rescue | ALR inh | Bfl-1 A1 inh
O=C(Nc1nc2ccccc2[nH]1)c1ccccc1OC(F)F | 51* | 0 | 19 | -12 | 1 | -10
Cc1ccc2oc(C(=O)Nc3ccc(S(=O)(=O)Nc4ncccn4)cc3)c(C)c2c1 | 2 | 0 | 8 | 6 | -12 | -1
CC(C)c1ccccc1NC(=O)CNC(C)c1ccc(F)cc1 (stereo not given) | -1 | 0 | 14 | 1 | -21 | 0
O=C(Nc1c(C(=O)O)[nH]c2ccccc12)NC1CCCCC1 | 30 | 0 | 11 | 5 | 98* | -1
Cc1ccc(S(=O)(=O)N2CCC(C(=O)Nc3ccccc3N3CCCC3)CC2)cc1 | 4 | 0 | -5 | / | / | -1
O=C(/C=C/c1ccc(Br)cc1)NC(=S)NNC(=O)c1ccco1 | 0 | 0 | 11 | -2 | 99* | 1
CCOc1ccc2oc(C(=O)NNC(=O)c3ccccc3O)c(C)c2c1 | 12 | 0 | 2 | 207 | / | -1
O=C(CCn1nnc2ccccc21)N1CCC(O)(c2cccc(F)c2)CC1 | 5 | 0 | -8 | / | -10 | 1
Cc1[nH]c(=O)[nH]c1C(=O)CCCCC(=O)O | -3 | 0 | -2 | 0 | 18 | 0
Cc1[nH]c2ccccc2c1-c1csc(NC(=O)CSCCO)n1 | 50* | 0 | 1 | / | 99* | 1
CCN(CC(=O)NCc1ccccn1)S(=O)(=O)c1ccc(OC)cc1 | 0 | 0 | 7 | 108 | 0 | 0
CC(C)n1cc(/C=C2\NC(=O)N(c3cccc(Cl)c3)C2=O)c2ccccc21 | 41 | 0 | 2 | -6 | / | 0
CC(C)NC(=O)c1ccc(-c2ccc(Cl)c(C(F)(F)F)c2)o1 | 14 | 0 | 4 | 516 | -6 | 0
Cc1ccc2nc(SCc3nnc(-c4cccs4)o3)[nH]c2c1 | 60* | 0 | 1 | -10 | -7 | 0
Cc1coc2c1c(C)cc1oc(=O)c(CC(=O)NCCCN3CCCC3=O)c(C)c12 | 1 | 0 | 10 | 6 | -15 | 0
COc1cccc(N2CCN(C(=S)NCc3ccco3)CC2)c1 | 8 | 0 | 2 | -5 | 87* | 0
CC(C)NC(=O)c1cc2c(-c3ccc(Cl)cc3)nn(C)c2s1 | 59* | 0 | -8 | 353 | 18 | 0
CN(CC(=O)NCc1cccs1)S(=O)(=O)c1cccc2cccnc12 | -1 | 0 | 20 | -1 | 94* | 0
COc1nnc(-c2ccc(N3CCCCC3)c(NC(C)=O)c2)c2ccccc12 | 78* | 0 | 4 | -12 | 13 | 1
CC(C)(C)NC(=S)Nc1ccc(Nc2ccccc2)cc1 | 2 | 0 | 9 | 9 | 99* | /
Cc1ccc(C(=O)Cn2c(C(=O)O)cc3ccccc32)cc1 | 59* | 0 | -3 | 359 | -3 | 1
O=C(NCCOc1ccccc1Cl)c1ccc2c(c1)S(=O)(=O)c1cc(Cl)ccc1C2=O | 0 | 0 | 5 | -11 | -1 | 1
O=C(N/N=C/c1ccncc1)c1ccccn1 | 22 | 0 | 7 | -1 | -17 | -4
Oc1ccc(-c2cnc3ccccc3n2)cc1 | -2 | 0 | -6 | 11 | 98* | -7
Cc1ccc(C)c(S(=O)(=O)N/N=C/c2ccc(F)cc2)c1 | 74* | 0 | 31 | 9 | 12 | 0
SMILES | AHR activator | Efflux pump mplx | VLA-4 inh | SUMO Mot1 rescue | ALR inh | Bfl-1 A1 inh
O=C(NCc1ccccc1Cl)c1cc2ccccc2oc1=O | -1 | 0 | 2 | 5 | -1 | 1
O=C(NCC1CCCO1)c1ccccc1NS(=O)(=O)c1cc([N+](=O)[O-])ccc1Cl (stereo not given) | -2 | 0 | 1 | 0 | / | 0
COc1ccc(-c2noc(-c3ccc4c(c3)OCO4)n2)cc1 | 2 | 0 | -4 | -13 | / | -3
CCOC(=O)c1ccc(NC(=O)CSc2nnc(CNC(=O)c3c(F)cccc3Cl)o2)cc1 | 2 | 0 | -4 | 3 | 99* | 2
CCc1nnc(NC(=O)CSc2nnc(Cc3ccccc3)n2Cc2ccccc2)s1 | 1 | 0 | 8 | -6 | -10 | 0
COc1ccc(/C=C2/N=C(c3cccs3)OC2=O)cc1OC(C)C | 5 | 0 | 12 | 892* | 7 | 0
CCCn1c(=O)c2c(nc3n2CCCN3CCc2ccccc2)n(C)c1=O | 6 | 0 | -2 | -14 | 19 | -1
Cc1[nH]n(C(N)=S)c(=O)c1N=Nc1cccc([N+](=O)[O-])c1C | 19 | 0 | -6 | 27 | 98* | -6
O=C(/C=C/c1cccs1)c1cc(Br)ccc1OC(=O)N1CCOCC1 | 53* | 0 | 17 | 264 | 8 | -2
CCC(Sc1nc2ccc(N)cc2s1)C(=O)Nc1nccs1 (stereo not given) | 30 | 0 | -8 | 31 | 99* | 0
Cc1ccc2nc(/C(C#N)=C\c3cc(C)n(-c4cccc([N+](=O)[O-])c4)c3C)[nH]c2c1 | 58* | 0 | -3 | -3 | -1 | 1
O=c1c2ccc(Cl)cc2[nH]c(=S)n1CCCN1CCOCC1 | 2 | 0 | -15 | -13 | 95* | 1
COc1ccc(NC(=S)NNC(=O)c2cccnc2)cc1OC | 3 | 0 | 2 | -13 | 41 | -1
CC(C)(C)c1ccc(C(=O)NNC(=S)NCc2ccco2)cc1 | 3 | 0 | -6 | 1 | 0 | 1
O=C(N/N=C/c1coc2ccc(Cl)cc2c1=O)c1ccc(O)cc1 | / | 0 | -2 | -3 | 98* | 1
CCOc1cc(/C=C\[N+](=O)[O-])ccc1OCC(=O)Nc1ccccc1C | 3 | 0 | -1 | 2 | -1 | 31*
CSC(=S)N/N=C/c1ccc(Br)cc1 | 20 | 0 | 8 | 19 | 1 | 0
CCn1c(=O)c2cc(C(=O)Nc3ccc(OC)cc3OC)sc2c2ccccc21 | 1 | 0 | 2 | + | -6 | 0
Nc1nc(CSc2nc3ccccc3s2)nc(N2CCOCC2)n1 | 1 | 0 | 2 | 27 | 99* | 0
CCOC(=O)c1[nH]c(C)c(C(=O)N2CCN(c3ccc(OC)cc3)CC2)c1C | 3 | 0 | -7 | 187 | 75 | 0
COc1cccc(OCC(=O)NNC(=O)C(=O)Nc2ccc(OC)cc2OC)c1 | 19 | 0 | -27 | 13 | 25 | 0
NS(=O)(=O)c1ccc(NC(=O)NC2CC(=O)N(c3ccc4c(c3)OCCO4)C2)cc1 (stereo not given) | -2 | 0 | 5 | 3 | -9 | 1
CCc1nnc(NC(=O)CSc2nc3cccnc3n2Cc2ccccc2)s1 | 7 | 0 | -3 | 305* | -17 | -1
